FXIa single inh: inhibitors of human coagulation factor XIa | purified human FXIa, fluorogenic AMC substrate cleavage | inhibition, % at 10 µM | 33,000 tested, 0.3% active | AID 687;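 active = inhibition above 40% in the primary screen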;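 also: 0% = enzyme without compound and 100% = blank wells lacking enzyme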
Target sequence (P03951 19-387 limits assumed): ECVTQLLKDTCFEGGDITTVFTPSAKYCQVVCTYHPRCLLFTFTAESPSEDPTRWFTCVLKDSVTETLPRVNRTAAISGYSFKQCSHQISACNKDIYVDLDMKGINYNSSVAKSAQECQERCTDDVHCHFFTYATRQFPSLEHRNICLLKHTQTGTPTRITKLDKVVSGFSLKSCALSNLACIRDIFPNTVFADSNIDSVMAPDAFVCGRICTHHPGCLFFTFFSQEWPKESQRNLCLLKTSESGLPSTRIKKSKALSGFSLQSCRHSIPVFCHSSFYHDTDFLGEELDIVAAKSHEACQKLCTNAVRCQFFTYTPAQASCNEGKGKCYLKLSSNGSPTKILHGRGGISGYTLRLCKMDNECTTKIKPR
Target sequence (P03951 388-625 limits assumed): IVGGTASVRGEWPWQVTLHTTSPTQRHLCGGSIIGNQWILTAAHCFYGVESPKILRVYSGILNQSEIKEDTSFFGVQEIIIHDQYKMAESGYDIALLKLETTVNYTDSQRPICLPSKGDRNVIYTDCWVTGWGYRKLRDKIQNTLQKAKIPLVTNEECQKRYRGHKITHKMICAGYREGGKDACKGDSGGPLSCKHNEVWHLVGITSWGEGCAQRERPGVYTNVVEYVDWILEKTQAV
FXIIa inh: blocks human coagulation factor XIIa activity. purified human FXIIa, AMC substrate fluorescence, 2 h. inhibition, % at 10 µM. 33,000 tested, 0.2% active. AID 701; in the data active = inhibition above about 30%;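 also: 0% = enzyme with vehicle only and 100% = no enzyme blank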
Active calls of the source: *. The entries come from a sample that favours hits as a whole.

`COC(=O)c1[nH]c2ccc(Br)cc2c1NC(=O)CN1CCCc2ccccc21` gave FXIa single inh 44.7* and FXIIa inh 3.4.
For CCOc1ccc2cc(/C=C/C(=O)c3ccco3)c(Cl)nc2c1 the results were FXIa single inh 26.1 and FXIIa inh -10.2.
`CCOC(=O)/C(=N/Nc1ccc(Cl)cc1)S(=O)(=O)c1ccccc1` gave FXIa single inh -6.2 and FXIIa inh 3.4.
For CN(CCOc1ccccc1)c1ccc(S(=O)(=O)N2CCCCC2)cn1 the results were FXIa single inh 41.2* and FXIIa inh 11.3.
Screening CCOc1cccc2cc(C(N)=O)c(=NCc3ccccc3)oc12 returned FXIa single inh 51.8* and FXIIa inh -7.9.
`CN(C)CCNCc1ccc(OC2CCCC2)cc1` gave FXIa single inh 0.2 and FXIIa inh 5.2.
For Cc1ccnn1CCSCC(=O)O the results were FXIa single inh -3.4 and FXIIa inh -4.9.
CCn1c(SCC(=O)N2c3ccccc3Sc3ccc(Cl)cc32)nc2c1c(=O)n(C)c(=O)n2C was read as FXIa single inh -1.5 and FXIIa inh 5.2.
`O=C(CCCN1CC=C(n2c(=O)[nH]c3ccccc32)CC1)c1ccc(F)cc1` gave FXIa single inh 2.1 and FXIIa inh -0.2.
For O=C(CC1C(=O)N(c2ccccc2)C(=O)N1C1CCCCC1)Nc1ccccc1 (stereo not drawn) the results were FXIa single inh -4.9 and FXIIa inh 5.6.
For O=C(COc1ccc(Br)cc1)N1CCC(c2ccccc2)C1 (stereo not drawn) the results were FXIa single inh -10.4 and FXIIa inh 5.1.
Screening CCOc1ccc(S(=O)(=O)Nc2ccccn2)c2ccccc12 returned FXIa single inh -6.4 and FXIIa inh -0.1.
Screening Cn1c(SC2CCCCC2=O)nnc1-c1ccncc1 (stereo not drawn) returned FXIa single inh 27.3 and FXIIa inh -12.2.
CC(=O)Nc1sc(NC(=O)c2ccc(C)cc2)nc1-c1cccs1 was read as FXIa single inh 3.8 and FXIIa inh -16.4.
O=C1c2ccccc2C(=O)N1CC1CCCO1 (stereo not drawn) was read as FXIa single inh 2.0 and FXIIa inh 10.9.
Screening COc1cc(C(N)=O)ccc1OCc1ccccc1 returned FXIa single inh 2.4 and FXIIa inh 4.0.
Screening CCOC(=O)c1c(C)[nH]c(C)c1C(=O)CSc1nnc(-c2ccncc2)n1Cc1ccccc1 returned FXIa single inh -7.0 and FXIIa inh 0.5.
Screening N/C(=N\c1nc2c(c(=O)[nH]1)CCCC2)Nc1ccccc1Sc1ccccc1 returned FXIa single inh 0.2 and FXIIa inh 3.4.
`O=C(c1ccccc1)N1CCN(C(=O)c2ccccc2)CC1` gave FXIa single inh -0.6 and FXIIa inh 3.2.
For CCOc1cc(S(=O)(=O)N(Cc2ccccc2)Cc2ccccc2)c(OCC)cc1-n1cnnn1 the results were FXIa single inh 44.7* and FXIIa inh 2.4.
`COC(=O)CSc1nnc(C)n1-c1cccc(OC)c1` gave FXIa single inh 43.3* and FXIIa inh 1.3.
Screening O=C(NCc1ccccn1)c1cn(CCc2ccccc2)nn1 returned FXIa single inh 3.1 and FXIIa inh 31.0*.
CNC(=O)COC(=O)c1[nH]c(C)c(C(C)=O)c1C was read as FXIa single inh 46.1* and FXIIa inh 6.2.
`CC(C)CNS(=O)(=O)c1ccc2c(c1)OCCO2` gave FXIa single inh 10.3 and FXIIa inh 5.9.
`CC1CCCC(NC(=O)CSc2nnnn2C)C1C` (stereo not drawn) gave FXIa single inh -1.5 and FXIIa inh 5.6.
`CC1=C(C(=O)OC(C)C)C(c2coc3ccccc3c2=O)C2=C(CCCC2=O)N1` (stereo not drawn) gave FXIa single inh 50.4* and FXIIa inh 7.4.
For CCCCN(N=Nc1nonc1OC)c1nonc1OC the results were FXIa single inh 4.0 and FXIIa inh 5.4.
For O=C(NCCSCc1ccccc1)c1ccc(C2SCC(=O)N2Cc2ccccc2)cc1 (stereo not drawn) the results were FXIa single inh -6.4 and FXIIa inh -0.5.
Cc1cc(C)c(Cc2c(C)nc3c(C(=O)NCc4ccco4)cnn3c2C)c(C)c1 was read as FXIa single inh 2.6 and FXIIa inh -7.4.
COc1ccccc1-c1nnc(SCC(=O)Nc2ccc(S(N)(=O)=O)cc2)n1C was read as FXIa single inh 26.2 and FXIIa inh -15.1.
For CCC(=O)N1CCN(c2ccccc2NC(=O)c2ccc(OC)c(Cl)c2)CC1 the results were FXIa single inh 19.4 and FXIIa inh -10.2.
Screening Cc1cccc(N2CCN(CC(=O)Nc3ccc(-n4cnnn4)cc3)CC2)c1C returned FXIa single inh 40.8* and FXIIa inh 4.0.
`Cc1ccc(NC(=O)CCn2cccc2)cc1` gave FXIa single inh 44.4* and FXIIa inh 3.5.
Screening O=C(Nc1ccc(-n2cnnn2)cc1)C1CCCCC1 returned FXIa single inh 5.2 and FXIIa inh 4.4.
CCOC(=O)c1c(NS(C)(=O)=O)sc2c1CCC(C)C2 (stereo not drawn) was read as FXIa single inh -4.5 and FXIIa inh 6.9.
Screening CC(C)(C)C(=O)COC(=O)CNC(=O)c1ccc(Oc2ccccc2)cc1 returned FXIa single inh 11.5 and FXIIa inh 6.3.
`CC(C)(C)C(=O)/C(=C\c1ccc([N+](=O)[O-])cc1)n1cncn1` gave FXIa single inh 0.2 and FXIIa inh 5.2.
Screening CCOC(=O)C1CCCN(c2c(Nc3cc(C)cc(C)c3)c(=O)c2=O)C1 (stereo not drawn) returned FXIa single inh 0.6 and FXIIa inh 3.4.
For COC(=O)C(/C=N/OCc1ccc([N+](=O)[O-])cc1)NC(=O)c1cccc(Cl)c1 (stereo not drawn) the results were FXIa single inh -11.0 and FXIIa inh -7.3.
For CCN(CC)CCNC(=O)C(C)c1nn(C)c(=O)c2ccccc12 (stereo not drawn) the results were FXIa single inh 41.6* and FXIIa inh 1.0.
CCn1c(SCC(=O)Nc2ccc3c(c2)oc2ccccc23)nnc1-c1ccc(N)cc1 was read as FXIa single inh 22.7 and FXIIa inh -13.4.
Screening CC(c1ccccc1)n1cc(C(=O)NCc2ccccn2)nn1 (stereo not drawn) returned FXIa single inh 4.2 and FXIIa inh 7.5.
O=C(Oc1cccc2cccnc12)c1ccco1 was read as FXIa single inh -4.9 and FXIIa inh 9.8.
For CCN(CC)C(=O)Oc1ccc2c(=O)c(-c3ccccc3)coc2c1 the results were FXIa single inh 2.4 and FXIIa inh 4.1.
COc1ccccc1Cn1c2nc3ccccc3nc2c2c(=O)n(CC(C)C)cnc21 was read as FXIa single inh -1.9 and FXIIa inh 5.4.
Screening Cc1cccc(OCc2nc(C)cc(=O)[nH]2)c1 returned FXIa single inh -1.6 and FXIIa inh 3.0.
Screening O=C(Oc1cccc(-n2cnnn2)c1)c1ccco1 returned FXIa single inh 45.1* and FXIIa inh 46.6*.
Cc1ccc(-c2csc(N3CCC(NS(=O)(=O)c4ccc5c(c4)OCCO5)CC3)n2)cc1 was read as FXIa single inh 58.8* and FXIIa inh -12.1.
`O=C(C1CCC1)N(CCc1ccccc1)Cc1nc2ccccc2c(=O)[nH]1` gave FXIa single inh 1.0 and FXIIa inh 34.1*.
Screening CC(=O)Oc1cc2oc(=O)cc(C)c2cc1OC(C)=O returned FXIa single inh -0.2 and FXIIa inh -1.4.

Bioassay records: PubChem, PCMD
